Experimental findings from publication PMC7862700, “An all-to-all approach to the identification of sequence-specific readers for epigenetic DNA modifications on cytosine” are described below.

What all share (test): DAPPL (digital affinity profiling via proximity ligation, sequencing); 10 mM Tris-HCl pH 7.5, 50 mM NaCl, 1 mM DTT, 4% glycerol, room temperature, 30 min; GST-TFs on glutathione beads, 16-mer random dsDNA library, 0.1% formaldehyde crosslink after washing; high values mean tight binding
Test [1] deals with T1, FLI1 (Homo sapiens, UniProt Q01543 1-452).
T1 sequence: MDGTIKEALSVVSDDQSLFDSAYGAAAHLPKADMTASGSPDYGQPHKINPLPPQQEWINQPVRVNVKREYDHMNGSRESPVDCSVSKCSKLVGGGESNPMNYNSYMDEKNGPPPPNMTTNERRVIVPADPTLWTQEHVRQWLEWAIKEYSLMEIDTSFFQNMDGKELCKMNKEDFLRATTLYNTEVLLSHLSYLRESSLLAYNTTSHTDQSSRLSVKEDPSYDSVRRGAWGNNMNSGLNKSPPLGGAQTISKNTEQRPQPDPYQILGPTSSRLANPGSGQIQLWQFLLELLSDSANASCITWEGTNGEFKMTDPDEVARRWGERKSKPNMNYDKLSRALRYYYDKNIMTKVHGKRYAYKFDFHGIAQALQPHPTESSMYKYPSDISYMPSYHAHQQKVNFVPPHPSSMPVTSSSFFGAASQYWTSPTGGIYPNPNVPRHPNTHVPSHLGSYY
Conditions: protein: recombinant; tags: N-terminal GST; dsDNA, one strand shown. In short, it runs like this:
(§1)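 Binding signal is given per hexamer as its read frequency for a factor divided by its frequency in the tag-only sample. GST-fused human transcription factors were expressed in yeast, captured on glutathione beads, barcoded with DNA and pooled with that sample, then incubated with 200 nmole of a 16-mer random double-stranded DNA library in Tris/NaCl/DTT/glycerol buffer for 30 min at room temperature. The pools were then washed, crosslinked, proximity-ligated, amplified by PCR and sequenced on an Illumina NextSeq500.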

The target of test [2] is T2, ELK1 (Homo sapiens, UniProt P19419 1-428).
T2 sequence: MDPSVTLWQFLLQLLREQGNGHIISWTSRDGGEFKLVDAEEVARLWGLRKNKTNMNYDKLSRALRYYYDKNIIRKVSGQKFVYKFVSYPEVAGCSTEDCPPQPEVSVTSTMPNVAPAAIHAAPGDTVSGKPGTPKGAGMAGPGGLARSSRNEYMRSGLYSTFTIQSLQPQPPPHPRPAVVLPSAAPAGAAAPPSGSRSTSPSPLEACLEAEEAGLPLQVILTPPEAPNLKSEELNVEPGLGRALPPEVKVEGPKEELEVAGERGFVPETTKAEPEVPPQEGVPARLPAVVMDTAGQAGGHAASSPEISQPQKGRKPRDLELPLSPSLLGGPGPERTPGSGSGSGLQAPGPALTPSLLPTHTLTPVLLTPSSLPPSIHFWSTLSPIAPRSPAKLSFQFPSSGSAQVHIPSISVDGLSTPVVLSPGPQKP
Conditions: protein: recombinant; tags: N-terminal GST; dsDNA, one strand shown. In short, it runs like this: as §1

Test [3] has as its target T3, GABPA (Homo sapiens, UniProt Q06546 1-454).
T3 sequence: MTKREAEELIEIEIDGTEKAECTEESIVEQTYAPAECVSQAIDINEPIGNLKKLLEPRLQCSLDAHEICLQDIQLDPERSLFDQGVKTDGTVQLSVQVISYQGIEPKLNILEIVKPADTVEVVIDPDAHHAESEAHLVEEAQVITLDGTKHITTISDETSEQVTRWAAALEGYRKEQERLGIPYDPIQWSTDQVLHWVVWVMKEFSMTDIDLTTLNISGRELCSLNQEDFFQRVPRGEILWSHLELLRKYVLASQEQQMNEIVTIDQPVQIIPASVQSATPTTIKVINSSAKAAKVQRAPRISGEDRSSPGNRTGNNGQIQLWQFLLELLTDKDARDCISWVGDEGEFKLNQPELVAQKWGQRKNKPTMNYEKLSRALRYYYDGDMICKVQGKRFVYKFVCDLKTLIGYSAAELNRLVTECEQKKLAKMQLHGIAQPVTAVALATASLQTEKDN
Particulars: protein: recombinant; tags: N-terminal GST; dsDNA, one strand shown. In short, it runs like this: as §1

Test [4] addresses T4, ERG (Homo sapiens, UniProt P11308 1-479).
T4 sequence: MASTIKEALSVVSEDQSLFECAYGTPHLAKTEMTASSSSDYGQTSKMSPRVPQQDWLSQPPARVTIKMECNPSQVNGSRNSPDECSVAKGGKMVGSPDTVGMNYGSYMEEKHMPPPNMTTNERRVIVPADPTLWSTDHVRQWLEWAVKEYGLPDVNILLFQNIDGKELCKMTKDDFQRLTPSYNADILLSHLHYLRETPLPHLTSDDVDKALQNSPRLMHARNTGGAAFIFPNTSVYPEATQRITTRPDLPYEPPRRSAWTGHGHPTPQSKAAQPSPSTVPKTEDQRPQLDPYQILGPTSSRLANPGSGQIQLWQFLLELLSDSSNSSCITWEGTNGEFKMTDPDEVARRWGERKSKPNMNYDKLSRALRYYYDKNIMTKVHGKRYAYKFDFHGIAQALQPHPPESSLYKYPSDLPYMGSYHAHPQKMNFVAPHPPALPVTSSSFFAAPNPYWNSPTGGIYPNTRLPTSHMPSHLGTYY
Particulars: protein: recombinant; tags: N-terminal GST; dsDNA, one strand shown. The essentials:
as §1

The target of test [5] is ELF1 (Homo sapiens, UniProt P32519 1-619). Conditions: protein: recombinant; tags: N-terminal GST; dsDNA, one strand shown. The essentials: as §1
Test [6] deals with T5, EHF (Homo sapiens, UniProt Q9NZC4 1-300).
T5 sequence: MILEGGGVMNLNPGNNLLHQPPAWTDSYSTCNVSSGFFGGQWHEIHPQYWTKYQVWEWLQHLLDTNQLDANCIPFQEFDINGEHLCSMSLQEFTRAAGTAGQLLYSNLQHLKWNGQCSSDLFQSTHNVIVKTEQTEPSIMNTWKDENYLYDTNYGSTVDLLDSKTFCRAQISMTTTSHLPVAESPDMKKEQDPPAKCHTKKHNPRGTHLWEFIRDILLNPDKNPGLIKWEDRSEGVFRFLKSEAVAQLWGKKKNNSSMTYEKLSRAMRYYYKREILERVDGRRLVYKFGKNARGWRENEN
Particulars: protein: recombinant; tags: N-terminal GST; dsDNA, one strand shown. The essentials:
as §1

The target of test [7] is SPI1 (Homo sapiens, UniProt P17947 1-270). Particulars: protein: recombinant; tags: N-terminal GST; dsDNA, one strand shown. The essentials: as §1
The target of test [8] is SPIB (Homo sapiens, UniProt Q01892 1-262). Conditions: protein: recombinant; tags: N-terminal GST; dsDNA, one strand shown. The essentials:
as §1

The target in test [9] is T6, ELK3 (Homo sapiens, UniProt P41970 1-407).
T6 sequence: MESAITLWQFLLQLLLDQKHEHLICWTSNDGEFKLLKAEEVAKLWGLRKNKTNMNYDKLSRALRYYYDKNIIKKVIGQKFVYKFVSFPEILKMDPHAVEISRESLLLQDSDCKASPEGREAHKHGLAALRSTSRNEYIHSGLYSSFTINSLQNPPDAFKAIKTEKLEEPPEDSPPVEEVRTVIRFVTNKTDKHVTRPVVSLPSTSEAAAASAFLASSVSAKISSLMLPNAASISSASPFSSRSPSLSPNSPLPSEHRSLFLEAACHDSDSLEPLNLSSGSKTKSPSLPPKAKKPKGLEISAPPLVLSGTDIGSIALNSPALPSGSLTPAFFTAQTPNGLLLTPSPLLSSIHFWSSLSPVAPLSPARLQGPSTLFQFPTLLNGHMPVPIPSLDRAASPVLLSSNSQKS
Particulars: protein: recombinant; tags: N-terminal GST; dsDNA, one strand shown. The essentials: as §1

For test [10], the target named is T7, FEV (Homo sapiens, UniProt Q99581 1-238).
T7 sequence: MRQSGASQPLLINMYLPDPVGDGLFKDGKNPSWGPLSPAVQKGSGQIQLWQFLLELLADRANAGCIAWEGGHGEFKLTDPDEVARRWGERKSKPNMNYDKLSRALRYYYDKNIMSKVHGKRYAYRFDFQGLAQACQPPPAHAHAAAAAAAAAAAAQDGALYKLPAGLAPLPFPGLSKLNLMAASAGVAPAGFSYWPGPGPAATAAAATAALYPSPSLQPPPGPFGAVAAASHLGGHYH
Particulars: protein: recombinant; tags: N-terminal GST; dsDNA, one strand shown. In short, it runs like this:
as §1

Test [11] deals with ETV5 (Homo sapiens, UniProt P41161 1-510). Particulars: protein: recombinant; tags: N-terminal GST; dsDNA, one strand shown. The essentials:
as §1

Test [12] concerns the target HSF1 (Homo sapiens, UniProt Q00613 1-529). Particulars: protein: recombinant; tags: N-terminal GST; chain copies: 3; dsDNA, one strand shown. The essentials: as §1
The target in test [13] is T8, SPIC (Homo sapiens, UniProt Q8N5J4 1-248).
T8 sequence: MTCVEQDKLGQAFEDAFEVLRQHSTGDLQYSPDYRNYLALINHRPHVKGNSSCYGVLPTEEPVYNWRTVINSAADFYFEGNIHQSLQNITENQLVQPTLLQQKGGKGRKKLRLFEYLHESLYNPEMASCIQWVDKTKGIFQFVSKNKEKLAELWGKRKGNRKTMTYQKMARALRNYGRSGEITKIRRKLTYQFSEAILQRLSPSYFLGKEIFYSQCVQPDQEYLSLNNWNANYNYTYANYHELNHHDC
Particulars: protein: recombinant; tags: N-terminal GST; dsDNA, one strand shown. The essentials:
as §1

Test [14] concerns the target ELF4 (Homo sapiens, UniProt Q99607 1-663). Particulars: protein: recombinant; tags: N-terminal GST; dsDNA, one strand shown. The essentials: as §1
The target of test [15] is T9, ELK4 (Homo sapiens, UniProt P28324-2 1-405).
T9 sequence: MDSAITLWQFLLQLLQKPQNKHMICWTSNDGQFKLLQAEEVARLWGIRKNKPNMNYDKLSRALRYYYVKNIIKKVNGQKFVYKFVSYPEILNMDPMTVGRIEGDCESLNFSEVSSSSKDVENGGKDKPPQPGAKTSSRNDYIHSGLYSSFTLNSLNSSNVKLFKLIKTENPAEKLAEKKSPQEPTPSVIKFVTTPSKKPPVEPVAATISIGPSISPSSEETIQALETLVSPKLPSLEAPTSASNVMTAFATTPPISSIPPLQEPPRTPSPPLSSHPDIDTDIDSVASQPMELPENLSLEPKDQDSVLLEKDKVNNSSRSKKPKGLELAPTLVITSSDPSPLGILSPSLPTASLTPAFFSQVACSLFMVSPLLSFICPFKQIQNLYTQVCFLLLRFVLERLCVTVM
Particulars: protein: recombinant; tags: N-terminal GST; dsDNA, one strand shown. The essentials:
as §1

The target in test [16] is T10, ETV2 (Homo sapiens, UniProt O00321 1-342).
T10 sequence: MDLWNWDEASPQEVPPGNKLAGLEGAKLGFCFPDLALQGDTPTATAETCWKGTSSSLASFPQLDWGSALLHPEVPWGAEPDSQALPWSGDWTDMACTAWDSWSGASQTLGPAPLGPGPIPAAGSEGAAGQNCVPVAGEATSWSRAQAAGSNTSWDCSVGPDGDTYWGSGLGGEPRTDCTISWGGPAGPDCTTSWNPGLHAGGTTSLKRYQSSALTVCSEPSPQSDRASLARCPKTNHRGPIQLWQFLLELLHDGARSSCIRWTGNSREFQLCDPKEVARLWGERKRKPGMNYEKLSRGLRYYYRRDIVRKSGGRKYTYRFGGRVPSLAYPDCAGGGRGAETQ
Particulars: protein: recombinant; tags: N-terminal GST; dsDNA, one strand shown. In short, it runs like this: as §1

The target of test [17] is T11, ELF3 (Homo sapiens, UniProt P78545 1-371).
T11 sequence: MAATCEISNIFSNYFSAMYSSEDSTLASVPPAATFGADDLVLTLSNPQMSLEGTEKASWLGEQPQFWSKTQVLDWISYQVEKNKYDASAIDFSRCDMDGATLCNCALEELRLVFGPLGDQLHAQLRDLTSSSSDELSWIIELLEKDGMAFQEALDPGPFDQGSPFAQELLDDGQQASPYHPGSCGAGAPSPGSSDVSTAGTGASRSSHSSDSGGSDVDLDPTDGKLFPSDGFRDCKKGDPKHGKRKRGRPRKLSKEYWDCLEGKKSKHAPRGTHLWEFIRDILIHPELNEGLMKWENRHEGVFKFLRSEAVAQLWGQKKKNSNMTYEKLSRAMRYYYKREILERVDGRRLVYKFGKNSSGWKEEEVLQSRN
Conditions: protein: recombinant; tags: N-terminal GST; dsDNA, one strand shown. In short, it runs like this: as §1

In test [18] the target is CRX (Homo sapiens, UniProt O43186 1-299). Particulars: protein: recombinant; tags: N-terminal GST; dsDNA, one strand shown. The essentials: as §1
The target in test [19] is ETV1 (Homo sapiens, UniProt P50549 1-477). Particulars: protein: recombinant; tags: N-terminal GST; dsDNA, one strand shown. The essentials:
as §1

Sequence of ETV1 (P50549 whole entry): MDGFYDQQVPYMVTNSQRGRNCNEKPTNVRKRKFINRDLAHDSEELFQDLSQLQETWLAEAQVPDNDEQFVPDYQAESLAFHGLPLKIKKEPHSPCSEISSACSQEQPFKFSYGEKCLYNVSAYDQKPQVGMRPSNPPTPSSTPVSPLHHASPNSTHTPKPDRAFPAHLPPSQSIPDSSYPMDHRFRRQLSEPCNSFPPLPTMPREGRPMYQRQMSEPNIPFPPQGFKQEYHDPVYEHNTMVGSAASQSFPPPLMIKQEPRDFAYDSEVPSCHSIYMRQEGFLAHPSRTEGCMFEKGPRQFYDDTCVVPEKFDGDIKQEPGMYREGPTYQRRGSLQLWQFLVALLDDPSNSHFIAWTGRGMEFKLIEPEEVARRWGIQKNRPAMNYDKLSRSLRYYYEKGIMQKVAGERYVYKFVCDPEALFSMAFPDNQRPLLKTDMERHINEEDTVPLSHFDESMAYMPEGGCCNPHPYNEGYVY
Sequence of SPIB (Q01892 whole entry): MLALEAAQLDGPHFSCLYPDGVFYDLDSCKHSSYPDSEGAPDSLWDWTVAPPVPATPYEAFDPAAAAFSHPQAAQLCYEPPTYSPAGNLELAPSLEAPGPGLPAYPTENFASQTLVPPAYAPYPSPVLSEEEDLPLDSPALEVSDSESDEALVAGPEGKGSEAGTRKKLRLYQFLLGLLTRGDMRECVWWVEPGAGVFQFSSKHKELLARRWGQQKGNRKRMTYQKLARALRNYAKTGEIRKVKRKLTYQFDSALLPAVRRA
Sequence of CRX (O43186 whole entry): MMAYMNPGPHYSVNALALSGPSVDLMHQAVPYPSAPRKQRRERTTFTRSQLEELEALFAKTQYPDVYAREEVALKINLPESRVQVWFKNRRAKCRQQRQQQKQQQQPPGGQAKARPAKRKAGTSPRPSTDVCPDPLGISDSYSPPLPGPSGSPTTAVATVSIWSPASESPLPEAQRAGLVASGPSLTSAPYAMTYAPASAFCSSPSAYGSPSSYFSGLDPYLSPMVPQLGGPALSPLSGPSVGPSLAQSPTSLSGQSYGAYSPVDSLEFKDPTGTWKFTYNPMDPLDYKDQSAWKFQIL
Sequence of HSF1 (Q00613 whole entry): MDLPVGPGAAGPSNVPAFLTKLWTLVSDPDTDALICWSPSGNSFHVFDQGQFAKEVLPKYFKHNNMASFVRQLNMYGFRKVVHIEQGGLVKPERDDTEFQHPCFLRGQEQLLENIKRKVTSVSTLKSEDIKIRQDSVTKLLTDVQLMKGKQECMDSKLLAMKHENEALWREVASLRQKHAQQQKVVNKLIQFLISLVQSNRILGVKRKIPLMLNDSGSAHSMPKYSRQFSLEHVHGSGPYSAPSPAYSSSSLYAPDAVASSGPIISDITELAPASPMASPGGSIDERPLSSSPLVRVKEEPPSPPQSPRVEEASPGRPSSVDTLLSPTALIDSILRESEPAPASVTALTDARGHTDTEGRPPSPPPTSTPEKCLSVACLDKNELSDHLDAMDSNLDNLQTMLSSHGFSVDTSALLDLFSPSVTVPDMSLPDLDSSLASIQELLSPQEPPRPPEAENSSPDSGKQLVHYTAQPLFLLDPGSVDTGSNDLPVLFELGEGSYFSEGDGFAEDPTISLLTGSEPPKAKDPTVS
Sequence of ETV5 (P41161 whole entry): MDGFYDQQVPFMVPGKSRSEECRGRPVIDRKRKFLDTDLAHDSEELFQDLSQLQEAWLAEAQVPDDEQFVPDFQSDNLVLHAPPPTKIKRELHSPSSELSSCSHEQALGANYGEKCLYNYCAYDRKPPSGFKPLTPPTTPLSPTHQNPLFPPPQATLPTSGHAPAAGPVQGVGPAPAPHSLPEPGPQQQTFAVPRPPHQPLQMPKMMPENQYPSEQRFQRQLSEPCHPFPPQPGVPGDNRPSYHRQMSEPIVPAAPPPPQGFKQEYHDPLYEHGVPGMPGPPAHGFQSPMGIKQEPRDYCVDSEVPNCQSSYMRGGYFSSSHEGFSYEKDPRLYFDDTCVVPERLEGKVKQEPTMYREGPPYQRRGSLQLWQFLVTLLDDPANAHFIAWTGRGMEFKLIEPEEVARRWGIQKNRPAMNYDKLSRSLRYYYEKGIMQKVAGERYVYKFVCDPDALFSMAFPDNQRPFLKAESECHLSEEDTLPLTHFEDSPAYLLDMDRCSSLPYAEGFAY
Sequence of ELF1 (P32519 whole entry): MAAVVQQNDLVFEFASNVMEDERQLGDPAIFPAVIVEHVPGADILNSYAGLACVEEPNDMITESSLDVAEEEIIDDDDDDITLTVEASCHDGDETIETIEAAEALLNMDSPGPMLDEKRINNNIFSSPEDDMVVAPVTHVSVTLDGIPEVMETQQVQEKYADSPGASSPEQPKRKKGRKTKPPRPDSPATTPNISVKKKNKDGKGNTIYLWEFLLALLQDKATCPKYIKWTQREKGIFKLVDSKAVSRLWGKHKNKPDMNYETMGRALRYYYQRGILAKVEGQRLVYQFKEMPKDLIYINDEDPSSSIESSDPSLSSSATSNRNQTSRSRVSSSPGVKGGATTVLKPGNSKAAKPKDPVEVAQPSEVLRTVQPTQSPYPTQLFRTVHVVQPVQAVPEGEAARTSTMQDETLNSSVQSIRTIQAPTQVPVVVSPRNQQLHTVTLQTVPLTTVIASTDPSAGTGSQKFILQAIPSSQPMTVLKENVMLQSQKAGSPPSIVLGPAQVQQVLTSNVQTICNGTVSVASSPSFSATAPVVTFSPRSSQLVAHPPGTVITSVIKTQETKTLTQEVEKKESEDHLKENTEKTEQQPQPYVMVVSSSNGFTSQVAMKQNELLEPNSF
Sequence of ELF4 (Q99607 whole entry): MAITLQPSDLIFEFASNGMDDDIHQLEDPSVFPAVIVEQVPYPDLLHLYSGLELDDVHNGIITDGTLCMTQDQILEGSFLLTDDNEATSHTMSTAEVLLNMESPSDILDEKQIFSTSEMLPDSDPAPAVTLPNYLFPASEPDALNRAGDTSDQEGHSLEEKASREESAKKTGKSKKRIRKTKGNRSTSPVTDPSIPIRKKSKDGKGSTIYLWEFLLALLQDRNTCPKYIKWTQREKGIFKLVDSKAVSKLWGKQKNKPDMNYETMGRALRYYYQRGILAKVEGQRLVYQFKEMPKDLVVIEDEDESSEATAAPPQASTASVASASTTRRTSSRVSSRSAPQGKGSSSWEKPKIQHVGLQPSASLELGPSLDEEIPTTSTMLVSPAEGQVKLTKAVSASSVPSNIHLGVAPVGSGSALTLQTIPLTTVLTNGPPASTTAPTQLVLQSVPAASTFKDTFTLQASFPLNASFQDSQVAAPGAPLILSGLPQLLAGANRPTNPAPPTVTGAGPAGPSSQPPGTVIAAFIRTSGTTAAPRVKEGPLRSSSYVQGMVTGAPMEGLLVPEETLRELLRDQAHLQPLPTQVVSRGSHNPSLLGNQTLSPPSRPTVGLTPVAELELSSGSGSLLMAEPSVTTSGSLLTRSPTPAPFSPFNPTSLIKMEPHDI

As to ATGGCT, the binding signal in test [1] is 1.17 fold enrichment (6-mer frequency, TF over GST control); in test [2], 1.34 fold enrichment (6-mer frequency, TF over GST control); in [3] it was 1.29 fold enrichment (6-mer frequency, TF over GST control); in test [4] it was 1.37 fold enrichment (6-mer frequency, TF over GST control); in [5], 1.37 fold enrichment (6-mer frequency, TF over GST control); in [6] it was 1.4 fold enrichment (6-mer frequency, TF over GST control). For the same sequence, the binding signal in test [7] is 1.28 fold enrichment (6-mer frequency, TF over GST control); in test [8], 1.37 fold enrichment (6-mer frequency, TF over GST control); in [9], 1.28 fold enrichment (6-mer frequency, TF over GST control); in test [10], 1.33 fold enrichment (6-mer frequency, TF over GST control); in [11] it was 1.29 fold enrichment (6-mer frequency, TF over GST control); in test [12], 1.32 fold enrichment (6-mer frequency, TF over GST control). Moreover, the binding signal is 1.42 fold enrichment (6-mer frequency, TF over GST control) in test [13]; 1.32 fold enrichment (6-mer frequency, TF over GST control) in test [14]; 1.34 fold enrichment (6-mer frequency, TF over GST control) in test [15]; 1.41 fold enrichment (6-mer frequency, TF over GST control) in test [16]; 1.33 fold enrichment (6-mer frequency, TF over GST control) in test [17]; 1.48 fold enrichment (6-mer frequency, TF over GST control) in test [18]. For the same sequence, the binding signal in test [19] is 1.29 fold enrichment (6-mer frequency, TF over GST control).
